From PubChem BioAssay AID1159580 (chemical genetic matrix, 2015) come the findings set out here.

SMILES strings stand for the structures. Out of some 5,500 compounds screened, about 2,000 (36%) were called active. Inconclusive results (about 18%) are left out. The list shows a part of the results. Values without a mark were called inactive. Cut-off read from the data, not from the text of the source: active = normalized growth mostly below about 0.91 (no sharp cut-off); inconclusive = no clear call, values can overlap the other calls; inactive = mostly above about 0.92.

This experiment in a line: chemical genetic growth profiling, strain panel (AID 1159580).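 Note: tested at 20 µM; growth read once vehicle control cultures reached saturation at 30 °C; 1 = growth at the plate median or of vehicle wells; lower values mean less growth of the strain.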 Particulars: growth OD.
The mark [1] stands for this setting: S. cerevisiae deletion strains, locus YAL040C, strain CLN3, stronger effect = lower value.
Setting [2] is: S. cerevisiae deletion strains, locus YCL061C, strain MRC1 (second series), stronger effect = lower value.
Where [3] appears, read: S. cerevisiae deletion strains, locus YDR150W, strain NUM1, stronger effect = lower value.
The mark [4] stands for this setting: S. cerevisiae deletion strains, locus YER002W, strain NOP16, stronger effect = lower value.
Where [5] appears, read: S. cerevisiae deletion strains, locus YGR078C, strain PAC10, stronger effect = lower value.
[6] abbreviates: S. cerevisiae deletion strains, locus YMR263W, strain SAP30, stronger effect = lower value.
The mark [7] stands for this setting: S. cerevisiae deletion strains, locus YNL153C, strain GIM3, stronger effect = lower value.
[8] abbreviates: S. cerevisiae deletion strains, locus YNL175C, strain NOP13, stronger effect = lower value.
[9] abbreviates: S. cerevisiae deletion strains, locus YNL197C, strain WHI3, stronger effect = lower value.
[10] abbreviates: S. cerevisiae deletion strains, locus YNL224C, strain SQS1, stronger effect = lower value.
Where [11] appears, read: S. cerevisiae deletion strains, locus YNL322C, strain KRE1, stronger effect = lower value.
Where [12] appears, read: S. cerevisiae deletion strains, locus YOR083W, strain WHI5 (second series), stronger effect = lower value.
[13] abbreviates: S. cerevisiae deletion strains, locus YMR307W, strain GAS1, stronger effect = lower value.
Setting [14] is: S. cerevisiae deletion strains, locus YNL128W, strain TEP1, stronger effect = lower value.
Setting [15] is: S. cerevisiae deletion strains, locus YPL241C, strain CIN2, stronger effect = lower value.

As for `OC(CN1CCN(c2cccc(Cl)c2)CC1)C(c1ccccc1)c1ccccc1` (stereo not given), the normalized growth under setting [1] is 0.979; the normalized growth under setting [2] was 0.986; the normalized growth under setting [3] is 0.985; the normalized growth under setting [4] was 1.19 [resistant] (active); the normalized growth under setting [5] is 1.01; the normalized growth under setting [6] was 0.997. Also, the normalized growth under setting [7] was 0.992; the normalized growth under setting [8] is 1.09; the normalized growth under setting [9] was 0.992; the normalized growth under setting [10] was 1.01; the normalized growth under setting [11] was 0.97; the normalized growth under setting [12] was 1.17 [resistant] (active).

On to `Clc1cccc(N2CCNCC2)c1`, for which the normalized growth under setting [1] was 0.974; the normalized growth under setting [2] was 0.983; the normalized growth under setting [4] is 0.981; the normalized growth under setting [5] was 0.996; the normalized growth under setting [13] was 0.991; the normalized growth under setting [14] is 0.981. Besides, the normalized growth is 0.985 under setting [7]; 0.97 under setting [8]; 0.979 under setting [9]; 0.984 under setting [10]; 0.996 under setting [11]; 0.962 under setting [12]. Further, under setting [15], the normalized growth was 0.982.

As to `CCOC(=O)N=Nc1c(O)[nH]c2ccc(F)cc12`, the normalized growth was 1.01 (S. cerevisiae deletion strains, locus YAL013W, strain DEP1, stronger effect = lower value); 1.01 (S. cerevisiae deletion strains, locus YBR229C, strain ROT2, stronger effect = lower value); 1.01 (S. cerevisiae deletion strains, locus YDL101C, strain DUN1, stronger effect = lower value); 1 under setting [3]; 1.02 (S. cerevisiae deletion strains, locus YEL061C, strain CIN8, stronger effect = lower value); 1 under setting [5]. For the same compound, the normalized growth is 1 (S. cerevisiae deletion strains, locus YGR229C, strain SMI1, stronger effect = lower value); 1.06 (S. cerevisiae deletion strains, locus YHR030C, strain SLT2, stronger effect = lower value); 1.03 (S. cerevisiae deletion strains, locus YHR087W, strain rtc3, stronger effect = lower value); 1 (S. cerevisiae deletion strains, locus YJR043C, strain POL32, stronger effect = lower value); 1.02 (S. cerevisiae deletion strains, locus YJR075W, strain HOC1, stronger effect = lower value); 1.01 (S. cerevisiae deletion strains, locus YKL190W, strain CNB1, stronger effect = lower value). For the same compound, the normalized growth is 1.02 (S. cerevisiae deletion strains, locus YLR039C, strain RIC1, stronger effect = lower value); 0.997 (S. cerevisiae deletion strains, locus YLR058C, strain SHM2 (second series), stronger effect = lower value); 1.01 (S. cerevisiae deletion strains, locus YLR085C, strain ARP6, stronger effect = lower value); 1.01 (S. cerevisiae deletion strains, locus YLR262C, strain YPT6, stronger effect = lower value); 1.05 (S. cerevisiae deletion strains, locus YML094W, strain GIM5, stronger effect = lower value); 0.999 (S. cerevisiae deletion strains, locus YMR219W, strain ESC1, stronger effect = lower value). Further, the normalized growth by setting is: under setting [6], 0.976; under setting [13], 0.933; under setting [14], 1.02; under setting [7], 1; (S. cerevisiae deletion strains, locus YNL298W, strain CLA4 (second series), stronger effect = lower value) 0.998; under setting [11], 1.02. The normalized growth is 1.01 (S. cerevisiae deletion strains, locus YNR030W, strain Alg12, stronger effect = lower value); 1.03 (S. cerevisiae deletion strains, locus YOL006C, strain TOP1, stronger effect = lower value); 1.04 (S. cerevisiae deletion strains, locus YPL055C, strain LGE1, stronger effect = lower value); 0.889 under setting [15]; 1.08 (S. cerevisiae deletion strains, locus YPR135W, strain CTF4, stronger effect = lower value); 1 (S. cerevisiae strains, strain wild type, stronger effect = lower value).
